Shiga inhibitor: Shiga toxin inhibition; Vero cells, Shiga toxin protein synthesis inhibition reporter; inhibition, % at 38.7 µM; hit rate 9.2% among 290,000; AID 2315; in the data active = inhibition mostly above about 28%, no sharp cut-off; inactive = mostly below about 43%; also: 0% is about no effect
Pf growth 96h: inhibits malaria parasite growth, 96 h | P. falciparum luciferase reporter growth, 96 h | Potency, µM (top dose mostly 28.7 µM), for inactives: at the top dose activity change, negative = inhibition, most hits filed as inhibitors | hit rate 6.9% among 320,000; also: potency is read from the fitted curve at half-maximal effect; % is scaled to controls: 0 for no effect and ±100 for the full control effect
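Delayed-death screen, second-generation endpoint: infected erythrocytes, 2% hematocrit, 0.05% parasitemia final; 96 hours at 37 C, 5% CO2; luciferase detection reagent; luminescence decrease equals reduced growth.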
Pf growth 48h: P. falciparum growth inhibition at 48 hours (one generation). Potency, µM (titrated, usually from 28.7 µM), without a hit: at the top dose activity change, negative = inhibition, actives largely listed as inhibitors. P. falciparum luciferase growth in erythrocytes, 48 h. hit rate 5.9% among 310,000. AID 504832; also: potency is read from the fitted curve at half-maximal effect; % is scaled to controls: 0 for no effect and ±100 for the full control effect
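Erythrocytes infected with P. falciparum carrying an integrated firefly luciferase reporter (2% hematocrit, 0.1% parasitemia final) were exposed to compounds in RPMI 1640 with 0.5% Albumax at 37 C, 5% CO2. Growth inhibition was scored as reduced luminescence.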
AMA1 RON2 block: AMA1-RON2 (P. falciparum) interaction inhibition. AlphaScreen AMA1-biotinylated RON2 peptide binding. hit rate 0.2% among 360,000. Potency, µM (top dose mostly 58.2 µM), for inactives: at the top dose activity change, negative = inhibition, hits mostly inhibitors;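 also: potency is read from the fitted curve at half-maximal effect; 0% = vehicle wells and -100% = peptide control; nearly all actives have a fitted effect of over 45% in size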
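AMA1 (3D7) with his tag at 25 nM final met compounds first, then biotinylated RON2 peptide at 25 nM; detection used donor plus acceptor beads, 10 µg/mL apiece, read by AlphaScreen after 30 min at room temperature.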
CHX counter: counter-screen for Shiga toxin inhibitors: cycloheximide protein synthesis inhibition; cell reporter, cycloheximide protein synthesis inhibition counterscreen; max response, %; hit rate 12% among 300,000; AID 2314; in the data active = max response mostly above about 13%, no sharp cut-off; inactive = mostly below about 14%; also: read at 38.3 µM for the half of the compounds with a filed dose; 0% is about no effect
SARS PLP yeast: blocks SARS-CoV papain-like protease in a yeast assay; S. cerevisiae expressing SARS-CoV PLpro, growth rescue; Potency, µM (top dose mostly 32.9 µM), for inactives: at the highest dose activity, positive = growth rescue, actives largely listed as activators; hit rate 0.19% among 330,000; AID 485353; calls by dose curve; also: potency is read from the fitted curve at half-maximal effect; 0% is about no effect; nearly all actives have a fitted effect of over 55% in size
The depositor's hits bear a star; ? = inconclusive; . = not tested or not shown; [ ] = dose if it differs, or a comment. Compounds with a hit are over-represented: about 19% of the library has one in this group of screens. Unless noted, calls follow the shape of the dose curve; as a rule, active = well fitted curve in the direction sought with a large enough effect; inconclusive = small, poorly fitted or top-dose-only effect, or another doubt; inactive = no such curve, though single readings can be large; an effect the other way counts as inactive or inconclusive.

SMILES | Shiga inhibitor | Pf growth 96h | Pf growth 48h | AMA1 RON2 block | CHX counter | SARS PLP yeast
OCCNCc1ccc(OCc2ccc(Cl)cc2Cl)cc1 | 35 | 26% | ? | -5% | 25* | -2%
CCCCN(C)C(=O)c1cc2c(s1)-c1ccccc1S(=O)(=O)C2 | 45 | 18% | 34% | -13% | 21* | 0%
O=C(NCc1ccco1)c1ccc(Oc2ccccc2)cc1 | 76* | 7.4µM* | . | -5% | 55* | -18%
CC(C)C(=O)NC(NC(=O)C(C)C)c1ccc([N+](=O)[O-])cc1 | -7 | 12% | 9% | ? | -4 | 13%
Cc1ccc(C(=O)N2CCC3(CC2)Oc2ccc(F)cc2C(=O)C32CC(c3cccnc3)=NO2)s1 (stereo not given) | -6 | 13µM* | 9.3µM* | -13% | -4 | 1%
O=C(c1ccc(Cl)cc1Cl)n1nnc2ccccc21 | -3 | . | . | . | 2 | .
CC(C)(C)OC(=O)C[C@@H]1C/C=C\C[C@H](CC(=O)N(CCO)Cc2ccccc2)C(=O)NC[C@H](c2ccccc2)OC1=O | . | . | . | -2% | . | 3%
CCn1ccc(C(=O)Nc2c(C)nn(Cc3c(F)c(F)c(F)c(F)c3F)c2C)n1 | -5 | ? | -4% | -1%[2.32 µM] | -2 | 3%
COc1ccccc1Nc1nc(N)nc(CSc2nncn2C)n1 | -30 | 15% | . | -3% | 1 | -2%
Cc1ccc(Cn2c(O)c(N=O)c3ccccc32)cc1 | 1 | ? | ? | -4% | -3 | 1%
O=C(CCC(=O)Nc1cccc(C(F)(F)F)c1)NCC1CCCO1 (stereo not given) | -3 | 4% | 14% | -4% | 7 | -1%
CNC(=O)c1c(NC(=O)c2ccc(S(=O)(=O)N3CCCc4ccccc43)cc2)sc2c1CCN(C)C2 | -19 | ? | ? | -12% | 2 | -2%
CCCCCCc1ccc(N2C[C@H](C)[C@@H](CC(=O)NCc3ccccc3)C2=O)cc1 | -1 | ? | ? | 10% | 8.5* | -10%
N#C/C(=C\c1c(N2CCN(c3ccccc3)CC2)nc2ccccn2c1=O)C(N)=O | 50* | ? | 19% | 1% | 28* | -2%
O=C(C=Cc1ccccc1)N1CCCCC1 | . | . | . | 2% | . | .
Nc1ccc(N2CCN(C(=O)c3ccco3)CC2)cc1 | 12 | ? | ? | ? | 2 | 5%
CC(Cc1ccccc1)NC(=O)CCNNC(=O)c1ccncc1 (stereo not given) | . | . | . | 19% | . | .
O=C(O)Cn1c(SCc2ccccc2)nc2ccccc21 | -12 | . | -11% | 0% | -1 | 5%
COc1ccc(NC(=O)CCOc2ccccc2)cc1 | 117* | 117% | 155% | 0% | 65* | -1%
O=C(NCc1ccccc1)c1cc(C2COCCN2S(=O)(=O)c2ccccc2)on1 (stereo not given) | . | . | . | -10% | . | .
O=C(COC(=O)c1cnccn1)c1ccc(OC(=O)c2ccccc2)cc1 | -2 | 3% | 23% | -1% | 0 | -3%
CCOc1ccc(/C=N/NC(=O)c2ccncc2)cc1OC | . | . | . | 17% | . | .
O=C(c1ccc(N2CCOCC2)cc1[N+](=O)[O-])N1CCOCC1 | -14 | -3% | -2% | 3% | -6 | 0%
CC1(CCC(=O)N2CCCC(N3CCN(c4cccc(C(F)(F)F)c4)CC3)C2)CC1 (stereo not given) | -9 | ? | 0% | 8% | 3 | 0%
COC(=O)c1cc(C)sc1NC(=O)CCCC(=O)O | -6 | 9.3µM* | -2% | 1% | -2 | -3%
CCCCn1nc(C(=O)NCC2COc3ccccc3O2)c2ccccc2c1=O (stereo not given) | . | ? | 10µM* | -3% | . | 1%
COc1ccc(C2/C(=C(\O)c3cccc(OC)c3)C(=O)C(=O)N2c2ccccn2)cc1 (stereo not given) | -10 | 7% | ? | -5% | 8 | -3%
CN1CCN(C(=O)/C(C#N)=C/c2ccc(F)cc2)CC1 | -8 | 3% | 12% | -2% | 12 | 4%

Bioassay records (PubChem)
